Data reported in PubChem BioAssay AID743263 (The Scripps Research Institute Molecular Screening Center, 2014).
In all, about 1,100 compounds went through this assay and about 250 (23%) were called active. Rule as the data show it: active = inhibition above about 25%; inactive = the rest. Only a sample is shown.

What follows are compounds tested against Tyrosyl-DNA phosphodiesterase 2 (Homo sapiens) (UniProt O95551) (assay: blockers of TDP2 phosphodiesterase activity – biochemical, epi absorbance, recombinant enzyme, confirmation (AID 743263;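 also: 0% = vehicle with enzyme and 100% = no enzyme buffer only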)). Settings: recombinant human TDP2, absorbance read-out; at 12.8 µM; active compounds read high.
Sequence of Tyrosyl-DNA phosphodiesterase 2 (Homo sapiens) (O95551 whole entry, looked up): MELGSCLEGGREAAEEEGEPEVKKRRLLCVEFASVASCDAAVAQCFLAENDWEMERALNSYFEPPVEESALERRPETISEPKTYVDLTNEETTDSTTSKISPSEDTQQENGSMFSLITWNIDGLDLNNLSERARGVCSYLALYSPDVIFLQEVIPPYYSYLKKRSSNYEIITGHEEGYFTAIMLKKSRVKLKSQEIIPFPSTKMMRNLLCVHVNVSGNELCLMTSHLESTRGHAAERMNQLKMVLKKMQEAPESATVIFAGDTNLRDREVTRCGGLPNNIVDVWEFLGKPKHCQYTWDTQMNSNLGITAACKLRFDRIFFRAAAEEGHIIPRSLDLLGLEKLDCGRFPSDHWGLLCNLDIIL
In the case of `CC(=O)N(C1=C(Cl)C(=O)c2ccccc2C1=O)c1ccc(C(=O)O)cc1`, the inhibition is reported as 59.3% (active).
`O=C(NC1=CC(=O)c2ccccc2C1=O)c1ccccc1` was tested, and the inhibition was 60.1% (active).
With `Clc1ccc(C2=CSC3=Nc4cccc5cccc(c45)N23)cc1` the inhibition was 55% (active).
For `CC1CCCC(NC(=O)c2cc(-c3ccncc3)nc3ccccc23)C1C` (stereo not drawn), the inhibition was -1.39% (inactive).
With `O=Cc1cn(-c2ccccc2)nc1-c1ccccn1` the inhibition was 2.54% (inactive).
With `COc1ccccc1CN1CCN(C(c2ccccc2)c2ccccc2)CC1` the inhibition was 3.64% (inactive).
`O=C1Nc2ccc([N+](=O)[O-])cc2C1=Nc1cccc(CO)c1` was tested, and the inhibition was 28.1% (active).
In the case of `COc1ccc2c(c1)C(C)=CC(C)(C)N2C(=O)Nc1ccccc1`, the inhibition is reported as 7.25% (inactive).
In the case of `CN(C)c1ccc(N/C=C/C(=O)C(F)(F)F)cc1`, the inhibition is reported as -9.4% (inactive).
For `Cc1nn(-c2ccccc2)c2c1C(c1ccc(F)cc1)C(C#N)=C(N)O2` (stereo not drawn), the inhibition was -4.61% (inactive).
For `Nc1ccc2nn(-c3ccc(Cl)cc3)nc2c1`, the inhibition was 1.36% (inactive).
`O=c1oc2ccccc2c(CNc2ccccc2)c1[N+](=O)[O-]` was tested, and the inhibition was 11.7% (inactive).
With `O=C(COC(=O)Cc1c[nH]c2ccccc12)NCCc1ccccc1` the inhibition was 4.15% (inactive).
For `COc1cc(NC(=O)COC(=O)c2ccc([N+](=O)[O-])s2)cc(OC)c1OC`, the inhibition was 35.1% (active).
For `Oc1ccc(N=Cc2sc3ccccc3c2Cl)cc1`, the inhibition was 71.6% (active).
For `C=CCn1c(N)c(C(=O)OCC(C)C)c2nc3ccccc3nc21`, the inhibition was 9.13% (inactive).
`Nn1cnnc1N/N=C/c1cc([N+](=O)[O-])c(Cl)cc1Cl` was tested, and the inhibition was -5.21% (inactive).
`Cc1ccc(Cl)cc1NC(=O)CN1CCN(S(=O)(=O)N2CCOCC2)CC1` was tested, and the inhibition was -8.33% (inactive).
With `Oc1ccc(N=Cc2c(O)ccc3ccccc23)cc1` the inhibition was 52.7% (active).
In the case of `COCCn1nnnc1C(c1cc2ccc(OC)cc2[nH]c1=O)N1CCc2ccccc2C1` (stereo not drawn), the inhibition is reported as -0.83% (inactive).
In the case of `CN1c2ccc(C=O)c3c(C=O)ccc(c23)N(C)C1(C)C`, the inhibition is reported as 21% (inactive).
`COc1ccc(S(=O)(=O)/N=C2\C=C(NS(=O)(=O)c3ccccc3)C(=O)c3ccccc32)cc1` was tested, and the inhibition was 16.7% (inactive).
In the case of `Oc1c(C=Nc2cccc3nsnc23)ccc2ccccc12`, the inhibition is reported as 41.4% (active).
In the case of `COCCN1C=C2C(=O)C(C)(OC(=O)C3CCCC3)C(=O)C=C2C=C1c1ccsc1` (stereo not drawn), the inhibition is reported as 12.3% (inactive).
`CCN1C(=O)c2cccc3c(N)ccc1c23` was tested, and the inhibition was 8.24% (inactive).
In the case of `Cc1cc(C)c(OCCN2CC(C)OC(C)C2)c(Br)c1` (stereo not drawn), the inhibition is reported as -5.14% (inactive).
With `COc1ccc2c(c1)c(=Cc1ccc(N(C)C)cc1)c1cc(-c3ccccc3)[n+](C)n12` the inhibition was 9.49% (inactive).
With `CCOC(=O)c1ccc(NC2Nc3cc(C)nn3S2)cc1` (stereo not drawn) the inhibition was 7.05% (inactive).
In the case of `CCOC(=O)N1CCC(c2cc(=O)n(-c3ccccc3)[nH]2)CC1`, the inhibition is reported as 0.79% (inactive).
With `CCOC(=O)c1c(C)[nH]c2c1-c1ccccc1C(=O)C2=O` the inhibition was 84.2% (active).
In the case of `O=S(=O)(Nc1ccc(O)c2ccccc12)c1ccc(OC(F)(F)F)cc1`, the inhibition is reported as 15.5% (inactive).
In the case of `COC1=C(N2CCOCC2)C(=O)c2ccccc2C1=O`, the inhibition is reported as 30.9% (active).
In the case of `Cc1[nH][nH]c(=O)c1C(c1ccc(-c2ccc(Cl)cc2)o1)c1c(C)[nH][nH]c1=O`, the inhibition is reported as 20.6% (inactive).
`CCc1ccccc1NC(=S)Nc1cc(OC)c(NC(=O)C(C)C)cc1OC` was tested, and the inhibition was 2.01% (inactive).
With `O=C(OCC(=O)N1CCN(c2ccccc2)CC1)c1ccc([N+](=O)[O-])s1` the inhibition was 10.4% (inactive).
`CCSc1nnc(SCC(=O)NNC(=O)c2ccccc2F)s1` was tested, and the inhibition was -14.1% (inactive).
In the case of `CC1=NN(c2ccc(Cl)c(C(=O)O)c2)C(=O)/C1=C/c1ccc(-c2ccccc2[N+](=O)[O-])o1`, the inhibition is reported as -34.7% (inactive).
For `CCN(CC)CCCC(C)n1c2nc(=O)[nH]c(=O)c-2nc2cc(Cl)ccc21` (stereo not drawn), the inhibition was 52.2% (active).
With `CCCCNC(=O)CCn1nc(-c2ccc(Cl)cc2)ccc1=O` the inhibition was -5.6% (inactive).
For `Cn1nc(N)c2ncc(C(Cl)(Cl)Cl)nc21`, the inhibition was 2.05% (inactive).
For `COc1ccc(-c2csc(Nc3ccc(O)cc3)n2)cc1`, the inhibition was 3.53% (inactive).
With `Cc1ccc(S(=O)(=O)N2CCC(C(=O)NCCC3=CCCCC3)CC2)cc1C` the inhibition was -3.83% (inactive).
For `COCCNC(=O)c1ccc(S(=O)(=O)c2ccc(Cl)cc2)c(NC(C)=O)c1`, the inhibition was 9.19% (inactive).
With `CCOc1ccc(C(c2c(C)[nH][nH]c2=O)c2c(C)[nH][nH]c2=O)cc1OCC` the inhibition was 10.8% (inactive).
In the case of `Cc1ccccc1Cn1c2ccccc2c2cnn(CC(=O)NCc3ccco3)c(=O)c21`, the inhibition is reported as -10.2% (inactive).
In the case of `CC(=O)c1ccc(S(=O)(=O)N2CCC3(CC2)OCCO3)cc1`, the inhibition is reported as -6.04% (inactive).
`CCCCCCCCc1c(O)nc(-n2[nH]c(C)c(CCO)c2=O)[nH]c1=O` was tested, and the inhibition was 27.3% (active).
In the case of `COc1ccccc1C1C(C#N)=C(N)Oc2c1c(-c1ccccc1)nn2-c1ccccc1` (stereo not drawn), the inhibition is reported as -0.56% (inactive).
`COc1cc(OC)cc(C(=O)OCC(=O)Nc2sccc2C(N)=O)c1` was tested, and the inhibition was -2.14% (inactive).
`O=C(NCc1ccccc1Cl)C(=O)NCC1CCCN1S(=O)(=O)c1cccs1` (stereo not drawn) was tested, and the inhibition was -5.35% (inactive).
`CC(C)Cn1c(N)c(C(=O)NCc2cccs2)c2nc3ccccc3nc21` was tested, and the inhibition was 10.2% (inactive).
For `Cc1ccc(C(=O)Nc2c(-c3ccccc3)[nH][nH]c2=O)cc1`, the inhibition was 12.1% (inactive).
In the case of `Nc1nc(O)c(CC(=O)O)s1`, the inhibition is reported as 4.54% (inactive).
In the case of `O=C(NC1CCCCC1)N1CCc2[nH]c3ccccc3c2C1`, the inhibition is reported as 7.01% (inactive).
With `CCN(CC)CCN1C(=O)C2C(C(=O)Nc3ccc(Br)cc3)C3C=CC2(O3)C1C(=O)NC1CCCCC1` (stereo not drawn) the inhibition was -2.2% (inactive).
`NC1=CC(=O)C(=O)c2cccnc21` was tested, and the inhibition was 65.8% (active).
In the case of `CCOC(=O)c1ccc(Nc2cc3ccccc3c(=O)[nH]2)cc1`, the inhibition is reported as 32.7% (active).
For `Cc1ccc(OCCCCc2c(C)n[nH]c2C)cc1`, the inhibition was 2.05% (inactive).
